# Screening results deposited in PubChem BioAssay by Bradner/Qi Labs at DFCI.
# Shown is part of a subset that was picked to be rich in hits.
# CBX7 inh – inhibitors of human CBX7 binding to H3K27me3 peptide; O95931; AlphaScreen His6-CBX7 / biotin-H3K27me3 peptide binding; active compounds read low; normalised signal (fraction of DMSO) (no concentration beside the values); 1.1% of 66,000 active; AID 1224903; in the data active = normalised signal below about 0.5
# Target sequence (O95931 whole entry, looked up): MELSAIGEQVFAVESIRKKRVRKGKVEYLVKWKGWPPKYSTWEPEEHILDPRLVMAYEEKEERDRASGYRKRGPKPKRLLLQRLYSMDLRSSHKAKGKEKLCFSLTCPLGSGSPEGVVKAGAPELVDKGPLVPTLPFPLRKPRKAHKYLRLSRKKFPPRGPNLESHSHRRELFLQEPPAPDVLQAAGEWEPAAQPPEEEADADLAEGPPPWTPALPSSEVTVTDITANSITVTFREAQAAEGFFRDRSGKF
# An asterisk follows results filed as active; ! = not confirmed by another sample.
SMILES,CBX7 inh
Cc1ccc2nc(-c3c[nH]c4ccccc34)c(Nc3ccc4c(c3)OCO4)n2c1,0.92
COc1ccccc1-c1c(C)nn2c(NCc3ccc(C)cc3)cc(C)nc12,1
Cc1ccc(C(c2ccccc2)N2CCN(CCCc3c[nH]c4ccccc34)CC2)cc1 (configuration not stated),0.49*
OC(COc1cccc(Cl)c1)Cn1c(C(F)(F)F)nc2ccccc21 (configuration not stated),1
Cc1cccc(Cc2cnc(NC(=O)c3ccc(Br)cc3)s2)c1,0.99
CCCOc1ccc(C(=O)Nc2ncc(Cc3cccc(C(F)(F)F)c3)s2)cc1,1.1
Cc1ccc(C)c(-c2csc(Nc3ccc(C)c(Cl)c3)n2)c1,0.37*!
COc1ccc(OC)c2[nH]c(=O)c(CCNS(C)(=O)=O)cc12,1
COc1ccc(Nc2nc(-c3sc(NC(C)=O)nc3C)cs2)cc1,0.74
Cc1ccn2c(Nc3ccc4c(c3)OCO4)c(-c3ccccn3)nc2c1,0.034*
O=C(Nc1ccccc1Br)c1ccccc1C(=O)c1ncc[nH]1,1
Cc1cc(C)cc(-n2ccnc2SCC(=O)Nc2ccc(Cl)cc2)c1,0.65
Cc1cccn2cc(-c3cccc(NC(=O)c4ccccc4Cl)c3)nc12,0.92
CCOc1ccc(-n2ccnc2SCC(=O)Nc2cc(Cl)ccc2OC)cc1,1.1
O=C(Cn1cnc2scc(-c3ccccc3)c2c1=O)N1CCN(c2ccc(F)cc2)CC1,0.83
Cc1ccc(NC(=O)c2sc3ncn(CC(=O)N4CCCC(C)C4)c(=O)c3c2C)cc1Cl (configuration not stated),1.1
Cc1ccn2c(Nc3ccc4c(c3)OCCO4)c(-c3cccs3)nc2c1,0.8
Cc1ccc2c(c1)NC(=O)C(CC(=O)Nc1ccc3c(c1)OCCO3)O2 (configuration not stated),1
Cc1n[nH]c(C)c1CCCCCCOc1ccc(F)cc1,1
COC(=O)c1c[nH]n2c(NC3CCC(C)CC3)c(-c3ccc(OC)c(OC)c3)nc12 (configuration not stated),0.27*
COCCN(CCOC)S(=O)(=O)c1ccc(C(=O)Nc2nnc(-c3ccc(F)cc3)o2)cc1,0.025*
c1ccc(Cn2c(NCc3ccc4c(c3)OCO4)nc3ccccc32)cc1,0.94
CCOC(=O)Cn1c(=O)c(-c2cc(Br)ccc2NC)nc2cc3ccccc3cc21,0.84
COC(=O)CNC(=O)Cn1cnc2sc(C)c(S(=O)(=O)N3CC(C)CC(C)C3)c2c1=O (configuration not stated),1
COc1ccc(OC)c(NC(=O)c2c(NCc3ccncc3)sc3c2CCC(C)C3)c1 (configuration not stated),0.65
SMILES,CBX7 inh
CCOc1cccc(CNc2ccc3[nH]c(=O)[nH]c3c2)c1OCc1ccc(Cl)cc1,0.44*
CCn1cc(C(=O)Nc2ccc3c(c2)OCO3)c(=O)c2ccc(C)nc21,1
COc1ccc(C)cc1NC(=O)CN(C)S(=O)(=O)c1cccc2cccnc12,1.2
O=C(Nc1ccccc1C(=O)Nc1ccc(Cl)cc1)c1ccccc1F,1.2
CCOC(=O)c1[nH]c2c(c1CCc1cccc(OC)c1)C(=O)CC(c1ccc(OCC)cc1)C2 (configuration not stated),0.73
CCOC(=O)c1cnc2c(C)cc(Cl)cc2c1Nc1ccc2c(c1)OCCO2,0.86
CCOc1ccc(Nc2oc(-c3ccccc3F)nc2C#N)cc1,1.1
Cc1cccc(NC(=O)c2ccc(CNc3c(N4CCC(C)CC4)c(=O)c3=O)cc2)n1,1
COc1cccc(-c2nnc(NC(=O)c3ccc(S(=O)(=O)N(C)Cc4ccccc4)cc3)o2)c1,0.1*
COc1ccccc1C(=O)Nc1nnc(Cc2ccc(Cl)c(Cl)c2)s1,1.1
CCN(CC)c1ccc(NC2c3ccccc3C(=O)N2c2ccc(Cl)cn2)c(C)c1 (configuration not stated),0.065*
N#Cc1ccc(N2C(=O)C3C4C=CC(CO)(O4)C3C2=O)cc1 (configuration not stated),1
Cc1ccc(-c2nnc(NC(=O)c3cccc(Cl)c3)s2)cc1,1
CCCCOc1ccc(C(O)(CCC)CCN2CCOCC2)cc1 (configuration not stated),1
Cc1ccc(Nc2c(-c3ccccc3)nc3ccccn23)cc1,0.98
CN(C1CCCCC1)S(=O)(=O)c1ccc(C(=O)Nc2nnc(-c3ccccc3Cl)o2)cc1,0.91
COc1ccc(Nc2cc(C(=O)NC3CCCC(C)C3C)c3ccccc3n2)cc1OC (configuration not stated),0.68
COc1ccc(-c2c(C)nn3c(N4CCc5ccccc5C4)cc(C)nc23)cc1OC,0.97
CCOC(=O)c1cnc2c(C(F)(F)F)cccc2c1Nc1ccc(N(C)C)cc1,0.16*
Cc1ccn2c(NC3CCCCC3)c(-c3ccccn3)nc2c1,0.46*
Cc1ccc(C)c(N2CCN(C(=O)CSCc3cnn(-c4ccccc4)c3-n3cccc3)CC2)c1,1
COc1cc(OC)c(NC(=O)c2csc3c2CCCCC3)cc1Cl,1.1
COc1ccccc1CNC(=O)Cn1nc(-c2ccccc2)c2cc(Cl)ccc21,1
CCOC(=O)c1cc(-c2ccccc2)n(CCC(=O)N2CCN(c3cccc(Cl)c3)CC2)c1C,0.87
O=C(Nc1nc(-c2nc3ccccc3s2)cs1)c1ccc(S(=O)(=O)N2CCCCCC2)cc1,1.1
SMILES,CBX7 inh
Cc1ccccc1NC(=O)C1c2ccccc2C(=O)N2CCc3ccccc3C12 (configuration not stated),0.97
Cc1ccc(NC(=O)CSc2nccn2-c2ccc(F)cc2)cc1Cl,0.82
O=C(Nc1ccc2oc(-c3cccnc3)nc2c1)c1ccc(-c2ccc(F)cc2)o1,0.99
Fc1ccc(-c2nc(-c3ccccc3)c(-c3cccs3)[nH]2)cc1,0.7
COc1ccccc1CNc1ccc2c(c1)nc(C)n2C,1
OC1CCCCc2c1[nH]c1ccc(C3CCCCC3)cc21 (configuration not stated),0.72
COc1ccc(-c2nc(-c3ccccc3)c(-c3cccs3)[nH]2)cc1O,0.88
Cc1ccc(NC(=O)c2cc3sccc3n2Cc2ccc(F)cc2)cc1,1
Cc1ccc(C)c(N2CCN(C(=O)CCN3C(=O)COc4ccccc43)CC2)c1,0.97
COc1ccc(-c2nc(-c3cccs3)c(-c3cccs3)[nH]2)cc1,0.92
CCCOc1ccc(-c2nc(Oc3ccc(C(=O)OC)cc3)c3ccccc3n2)cc1,1.1
COc1cccc2c(S(=O)(=O)Nc3ccc(C(=O)O)cc3)ccnc12,0.12*
O=C(O)CCC(=O)N1CCc2cc(S(=O)(=O)NCc3ccc4c(c3)OCO4)ccc21,0.85
COCc1cc(CN2CCC(C)CC2)c(O)c2ncccc12,0.0039*
COc1ccc(Nc2ncc(C(=O)Nc3cccc(Cl)c3)c3ccccc23)cc1,0.2*
COc1ccc(OC)c(Nc2nc(-c3sc(NC(C)=O)nc3C)cs2)c1,0.65
CCc1ccccc1NC(=O)c1cccc2c1C(=O)N(c1ccc(OC)cc1)C2,0.14*
CCOC(=O)c1cnc2ccc(OCC)cc2c1N1CCCCCC1,1.1
